Assay outcomes as filed in PubChem BioAssay.
An excerpt weighted towards active compounds, which were near 12% of everything screened.
PLK1 PBD block – qHTS for Inhibitors of PLK1-PDB (polo-like kinase 1 - polo-box domain): Primary Screen | 2.8% of 360,000 active | AID 720504, 2013 | Plk1 PBD binding of FITC phosphopeptide, fluorescence polarization | Potency, µM, for the others: max response, negative = inhibition, actives largely listed as inhibitors | Serine/threonine-protein kinase PLK1 (Homo sapiens), P53350; further: series mostly up to about 57 µM; on the % scale 0 is the no-effect control and ±100 the full control effect; nearly all actives have a fitted effect of over 65% in size
G9a block – qHTS Assay for Inhibitors of Histone Lysine Methyltransferase G9a. G9a H3K9 monomethylation, AlphaScreen, 2 h. 8.8% of 350,000 active. Potency, µM (highest dose often 102 µM), for the others: at the top dose activity, negative = inhibition, hits mostly inhibitors. Histone-lysine N-methyltransferase EHMT2 (Homo sapiens), Q96KQ7; further: on the % scale 0 is the no-effect control and ±100 the full control effect; nearly all actives have a fitted effect of over 75% in size
Target sequence (Q96KQ7 913-1193 limits assumed): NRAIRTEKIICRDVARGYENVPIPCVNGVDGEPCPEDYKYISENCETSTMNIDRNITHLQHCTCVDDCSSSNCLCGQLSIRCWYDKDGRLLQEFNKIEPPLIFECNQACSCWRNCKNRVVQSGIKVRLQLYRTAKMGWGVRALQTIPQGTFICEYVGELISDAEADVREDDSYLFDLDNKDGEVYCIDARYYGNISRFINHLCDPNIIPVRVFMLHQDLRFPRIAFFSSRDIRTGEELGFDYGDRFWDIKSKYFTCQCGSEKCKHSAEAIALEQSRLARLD
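Using a bead-based AlphaScreen, monomethylated H3K9 product from 2 h room-temperature reactions (G9a 20 nM, peptide 500 nM, SAM 20 uM) was detected with 0.5 ug/mL rabbit anti-H3K9me1 antibody.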
HP1b chromo inh – HTS for Inhibitors of HP1-beta Chromodomain Interactions with Methylated Histone Tails; 0.56% of 390,000 active; AlphaScreen HP1-beta / biotin-H3K9me3 peptide binding; Chromobox protein homolog 1 (Homo sapiens), P83916; Potency, µM (titrated, usually from 114 µM), without a hit: top-dose activity change, negative = inhibition, actives largely listed as inhibitors; further: nearly all actives have a fitted effect of over 70% in size
Target sequence (P83916 whole entry, looked up): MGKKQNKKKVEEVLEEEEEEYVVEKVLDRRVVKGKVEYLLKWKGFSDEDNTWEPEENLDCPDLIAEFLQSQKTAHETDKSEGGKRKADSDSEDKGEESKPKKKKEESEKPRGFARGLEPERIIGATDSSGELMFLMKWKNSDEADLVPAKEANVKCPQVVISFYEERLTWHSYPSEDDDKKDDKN
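Compound inhibition of the preformed complex between 50 nM HP1-beta and 50 nM biotinylated H3K9me3 peptide was read by AlphaScreen. Buffer was PBS pH 7.4 with 0.01% Tween-20. Incubations ran 30 min at room temperature, with 10 ug/mL donor/acceptor beads.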
BAZ2B block – qHTS Assay for Inhibitors of BAZ2B; Bromodomain adjacent to zinc finger domain protein 2B (Homo sapiens), Q9UIF8; AlphaScreen BAZ2B-H3K14Ac peptide displacement; Potency, µM (top dose mostly 114 µM), for inactives: at the highest dose activity change, negative = inhibition, actives largely listed as inhibitors; 4.4% of 360,000 active; AID 504333, 2011; further: on the % scale 0 is the no-effect control and ±100 the full control effect; nearly all actives have a fitted effect of over 60% in size
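AlphaScreen displacement of biotin-H3(5-23)K14Ac peptide (50 nM final) from BAZ2B (50 nM final) in PBS pH 7.4, 0.01% Tween-20; complex preformed 30 min RT, then compounds (top 110 uM) 30 min RT, beads 20 min dark.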
Sfp inh – qHTS Assay for Inhibitors of Bacillus subtilis Sfp phosphopantetheinyl transferase (PPTase); 4'-phosphopantetheinyl transferase ffp (Bacillus subtilis), Q9F4F7; Biochemical Sfp PPTase activity, qHTS; Potency, µM, without a hit: largest response in the series, negative = inhibition, most hits filed as inhibitors; 3.5% of 310,000 active; AID 1490, 2009;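 further: the enzyme is Sfp with the accession as filed and its product quenches rhodamine fluorescence; 0% = enzyme reaction without inhibitor and -100% = no enzyme wells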
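Sfp 15 nM + cpd, 15 min RT; start w/ rhodamine-CoA 5 uM, BHQ-2-YbbR 12.5 uM (final); 50 mM Hepes pH 7.6, 10 mM MgCl2, 0.01% NP-40, 0.01% BSA; read 525/598 nm at 0 and 30 min.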
JMJD2A Tudor inh – qHTS Assay for Inhibitors of JMJD2A-Tudor Domain; AlphaScreen JMJD2A-Tudor / H3K4me3 peptide binding; Potency, µM (highest dose often 114 µM), without a hit: top-dose activity change, negative = inhibition, most hits filed as inhibitors; 4.4% of 390,000 active; AID 504339, 2011; further: on the % scale 0 is the no-effect control and ±100 the full control effect; nearly all actives have a fitted effect of over 50% in size
An asterisk follows results filed as active; ? = inconclusive; . = no result given; ! = not active in a repeat; [ ] = remark or other dose. The call rests on the fitted dose curve; in most records, active means well fitted curve in the direction sought with a large enough effect; inconclusive means small, poorly fitted or top-dose-only effect, or another doubt; inactive means no such curve, though single readings can be large; an effect the other way counts as inactive or inconclusive. Potency means the concentration at half of the fitted maximal effect.

SMILES	PLK1 PBD block	G9a block	HP1b chromo inh	BAZ2B block	Sfp inh	JMJD2A Tudor inh
O=CN1CCN(C=O)C(O)C1O (stereo unspecified)	9.3%	.	23.9%	.	.	-16.7%
CC(C)N1CCN(C(=O)c2cccc(Cl)c2)CC1	4.1%	25.1µM*	?	?	-16.4%	14.1µM*
Cc1ccc(S(=O)(=O)N(C)C)cc1NC(=O)COC(=O)C1CCCC1	2.4%	-18.3%	20.4%	-2.8%	.	20µM*
O=C1NC(=S)SC1=Cc1ccc(F)cc1	-12.5%	.	-3.4%	.	.	-31.2%
C#CCNC(=O)C1=C[C@@H](c2ccc(C#C)cc2)C[C@@H](OCc2ccc(CO)cc2)O1	-8.9%	.	23.5%	.	.	-22.9%
O=C(c1ccccc1F)N1CCN(c2ccc([N+](=O)[O-])cc2-n2cccc2)CC1	-14.5%	.	8.5%	22.4µM*	-12.4%	?
CCOc1ccc(C(=O)COC(=O)Cc2n[nH]c(=O)c3ccccc23)cc1	-11.8%	-37.1%	20.9%	9.1%	.	-1.7%
COc1ccc(/C=C2\SC(=S)NC2=O)cc1OS(=O)(=O)c1ccc(NC(C)=O)cc1	?	?	-13.9%	-38.2%	-11.4%	-34.7%
Cc1nn(C(C)C(=O)O)c(C)c1[N+](=O)[O-] (stereo unspecified)	3.8%	20.0%[0.501 µM]	26.8%	1.3%	18.9%	9.2%
CCN1CCN(Cc2ccc(NC(=O)c3ccc(C)c(/C=C/c4cnc(Nc5cc(N6CCNCC6)nc(C)n5)cn4)c3)cc2C(F)(F)F)CC1	59.3%	28.2µM*	?	?	56.2µM*	79.4µM*
CCc1cc(-c2[nH]ncc2-c2ccc([N+](=O)[O-])cc2)c(O)cc1OC	-1.5%	50.1µM*	?	39.8µM*	-23.0%	50.1µM*
Oc1cccc(C(Nc2ccccn2)c2ccc3cccnc3c2O)c1Cl (stereo unspecified)	.	?	-8.9%	22.4µM*	.	22.4µM*
COc1ccc(-c2nc3scc(CCNC(=O)c4cc(OC)cc(OC)c4)n3n2)cc1	.	4.6%[59 µM]	23.3%	1.2%	.	2.0%
Cc1cccc(N2CCN(C(=O)Cn3cnc4sc(C)c(S(=O)(=O)N5CCN(c6ncccn6)CC5)c4c3=O)CC2C)c1 (stereo unspecified)	.	-8.1%[59 µM]	-3.0%	-2.9%	.	-27.0%
COc1ccc(C(C(=O)NC2CCCC2)N(Cc2ccc(C)cc2)C(=O)c2ccn[nH]2)cc1OC (stereo unspecified)	-6.6%	-14.6%[12.7 µM]	19.5%	-3.3%[57.1 µM]	7.8%	-19.5%
Cc1ccnc2nc(C(=O)Nc3nc(-c4ccccn4)cs3)nn12	-29.6%	20.2%[12.7 µM]	58.6%	3.16µM*	13.6%	22.4µM*
COc1ccccc1CNC(=O)C1CCN(S(=O)(=O)c2ccc3c(ccn3C)c2)CC1	.	-0.5%[59 µM]	23.2%[57 µM]	-1.8%	.	-4.8%
COc1ccc(C(=O)/C=C2/C(=O)Nc3ccccc32)cc1OC	-23.4%	-49.9%	20.0%	-7.9%	-0.4%	-14.8%
O=C(O)COc1ccccc1/C=C1\SC(=S)N(/N=C/c2ccccc2O)C1=O	21.2µM*	10.7%[2.33 µM]	-34.6%	56.2µM*	?	?
CCN(Cc1ccccc1)S(=O)(=O)c1ccc(C(=O)N(CCCN(C)C)c2nc3cc4c(cc3s2)OCCO4)cc1	-1.7%	39.8µM*	?	35.5µM*	.	44.7µM*
COC(=O)c1ccc(N)c(N=CC2=C(O)CC(C)(C)CC2=O)c1	-0.5%	13.5%[59 µM]	-9.3%	?	11.6%	?
Cc1nc2cc(N)ccc2n1C1CCCCC1	8.6%	14.1µM*	21.2%	?	-18.8%	-34.7%
COc1ccc(OCC(=O)NNC(=O)c2cccc(S(=O)(=O)N(C)C)c2)cc1	-16.0%	12.3%	22.9%	4.1%	3.2%	-3.4%
CCOc1ccc(-n2c(=O)c3c(C)c(C)sc3n(CC(=O)NCCc3ccccc3)c2=O)cc1	.	0.6%[59 µM]	30.8%	-0.5%	.	7.5%
CCOC(=O)C(=N/O)/C(C)=N/NC(=O)C(=O)Nc1cc(Cl)ccc1Cl	-3.0%	2.1%	27.9%	17.8µM*	11.4%	?
SMILES	PLK1 PBD block	G9a block	HP1b chromo inh	BAZ2B block	Sfp inh	JMJD2A Tudor inh
O=C(CSc1nncc(=O)[nH]1)NCc1ccccc1	26.7µM*	56.2µM*	0.3%	?	-7.5%	39.8µM*
CCN1C(=O)C(=Cc2cccc(OC)c2Oc2ccc([N+](=O)[O-])cc2[N+](=O)[O-])SC1=S	-11.4%	44.7µM*	?	25.1µM*	?	?
Clc1ccc(-c2nc(/C=N/N3CCOCC3)c3ccccn23)cc1	-8.4%	28.2µM*	-12.2%	.	-13.9%	?
CCc1cc(Cn2nc(-c3ccccc3)cc2C(=O)NCc2ccccc2OC)on1	0.5%	7.8%[2.33 µM]	30.0%	5.1%	.	-4.9%
COC(=O)c1c(N)sc(C(=O)N2CCOCC2)c1C	-18.7%	-0.4%[12.7 µM]	15.4%	-5.6%	22.6%	-6.7%
CCN(C(=O)Cn1c(SCC(=O)Nc2ccc(OC)cc2)nc2ccccc21)c1cccc(C)c1	.	-2.0%[59 µM]	23.5%	-20.4%	.	-13.6%
O=C(Nc1sc2c(c1C(=O)O)CCCCC2)c1ccccc1	18.9µM*	.	?	?	39.8µM*	-28.4%
Nc1nc(Sc2ccc([N+](=O)[O-])c3nonc23)c2[nH]cnc2n1	1.5µM*	.	8.91µM*	.	.	28.2µM*
Cn1c(=O)oc2cc(S(=O)(=O)N3CCC(C(=O)N4CCN(c5ccccc5F)CC4)CC3)ccc21	.	14.4%[59 µM]	33.1%	-1.9%	.	-21.9%
CN(C)c1ccc(CNc2nc(-c3ccco3)nn2S(=O)(=O)c2ccc3ccccc3c2)cc1	.	7.94µM*	?	8.91µM*	.	8.91µM*
O=C1NN(c2ccccc2)C(=O)/C1=C/c1ccc(-c2ccc(Cl)c(C(=O)O)c2)o1	?	17.8µM*	?	50.1µM*	-4.1%	56.2µM*
O=C(Nc1ccccc1Oc1ccccc1)c1cc([N+](=O)[O-])ccc1Cl	-10.2%	?	-20.0%	?	-4.2%	?
COc1ccc(CNC(=O)Cn2c(=O)nc(-c3ccccc3)c3cc(Cl)ccc32)cc1OC	.	3.9%[12.7 µM]	43.8%	-13.9%	.	-2.3%
Cc1cc(N2C(=O)C(O)=C(C(=O)c3ccc(C)o3)C2c2ccc([N+](=O)[O-])cc2)no1 (stereo unspecified)	-8.4%	44.7µM*	16.2%	-29.0%	4.0%	-21.0%
Nc1cccc2c1C(=O)c1ccc(Cl)cc1C2=O	?	.	?	.	.	14.1µM*
O=C(COc1ccc(F)cc1Cl)Nc1ccc(S(=O)(=O)Nc2nccs2)cc1	-13.7%	31.6µM*	4.9%	-1.6%	.	-24.1%
CCOC(=O)c1c(C)oc2c1c(C(c1ccccc1)N1CCOCC1)c(O)c1ccccc12 (stereo unspecified)	-23.2%	?	-15.1%	-32.9%	5.9%	-31.1%
CCCCOC(=O)c1ccc(Nc2ncnc3c2cnn3-c2cccc(C)c2)cc1	.	2.4%[59 µM]	7.4%	-1.8%	.	-10.7%
O=C(O)/C=C/C(=O)Nc1ccc(OC(F)(F)Cl)cc1	-8.3%	44.7µM*	27.4%	-38.6%	10.8%	0.0%
